Reference: PubChem BioAssay (EPA / NIEHS)
“And” between values parts separate entries of the source, which are not always exact repeats. Equal values may be shown once. Inconclusive results are not listed. More than one record can exist for a structure, and the calls need not agree. The source made the active and inactive calls. The calls were made as follows: active = hit-call score of the fitted dose curve at least 0.9, where 1 is the maximum; inconclusive = response in the unintended direction; inactive = score below 0.9.

Biological target: Cellular tumor antigen p53 (Homo sapiens) (UniProt P04637)
Sequence (P04637 whole entry, looked up): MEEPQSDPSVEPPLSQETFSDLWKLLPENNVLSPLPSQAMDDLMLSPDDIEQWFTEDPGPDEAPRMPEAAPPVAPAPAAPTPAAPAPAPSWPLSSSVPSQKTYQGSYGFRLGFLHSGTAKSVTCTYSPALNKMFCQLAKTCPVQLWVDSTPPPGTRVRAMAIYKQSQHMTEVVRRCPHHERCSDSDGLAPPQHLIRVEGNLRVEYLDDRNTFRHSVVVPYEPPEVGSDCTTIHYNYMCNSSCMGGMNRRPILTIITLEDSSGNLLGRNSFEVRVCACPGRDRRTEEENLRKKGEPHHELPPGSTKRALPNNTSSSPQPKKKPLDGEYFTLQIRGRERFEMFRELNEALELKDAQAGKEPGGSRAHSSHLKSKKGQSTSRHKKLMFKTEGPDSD
Experiment: TOX21_p53_BLA_p5_ratio: Tox21 HCT-116 p53 Agonism Beta-lactamase Assay, Ratio, Phase 5 (AID 2283599)
From the text: TOX21_p53_BLA_p5 is a cell-based, single-readout assay that uses HCT116, a human intestinal cell line, […] in a 1536-well plate.TOX21_p53_BLA_p5_ratio is an assay readout measuring reporter gene via receptor activity and designed using inducible reporter (beta lactamase induction) detected with GAL4 b-lactamase reporter gene. The signal is derived from the ratio of cleaved (ch2) to uncleaved (ch1) reporter gene substrate used as the measure of target activity.Data from the assay component TOX21_p53_BLA_p5_ratio was analyzed into 1 assay endpoint. This assay endpoint, TOX21_p53_BLA_p5_ratio, was analyzed in the positive analysis fitting direction relative to DMSO as the negative control and baseline of activity. Using a type of inducible reporter, gain-of-signal activity can be used to understand changes in the reporter gene as they relate to the gene TP53. Furthermore, this assay endpoint can be referred to as a primary readout, because this assay has produced multiple assay endpoints and this ratio serves a reporter gene function to understand target activity. To generalize the intended target to other relatable targets, this assay endpoint is annotated to the DNA binding intended target family, where the subfamily is tumor suppressor.
Thawing Method: Place 14 mL of pre-warmed thaw medium into a 15 mL of conical tub. Remove the vial of cells to be thawed from liquid nitrogen and thaw rapidly by placing at 37C in a water bath with gentle agitation for 1-2 minutes. Decontaminate the vial by wiping with 70% ethanol before opening in a biological safety cabinet. Transfer the vial contents drop-wise into 14 mL of thaw medium in a sterile 15-mL conical tub. Centrifuge cells at 900 rpm for 4 minutes and resuspend in thaw medium. Transfer contents to the T75 tissue culture flask containing Thaw Medium and place flask in a humidified 37C/5% CO2 incubator. Switch to growth medium at first passage.Propagation Method: Aspirate medium, rinse once in DPBS, add 0.25% Trypsin/EDTA and swirl to coat the cell evenly. Add an equal volume of Growth Medium to inactivate Trypsin after 2-3 minutes incubation at 37C. Centrifuge cells at 900 rpm for 4 minutes and resuspend in growth medium. Cell should be passage or fed at least twice a week.Assay Protocol: Harvest cells from culture in growth medium and resuspend in assay medium. 2.2 Dispense 4000 cells/5 uL/well into 1536-well black/clear bottom plates using a Multidrop dispenser. After the cells were incubated at 37C for 5 hours, 23 nL of compounds dissolved in DMSO were transferred to the assay plate by a PinTool resulting in a 217-fold dilution. Incubate the plates for 16 hours at 37C, 5% CO2. Add 1 uL of 6X LiveBLAzer FRET B/G (CCF4-AM) Substrate Mixture to each well using a BioRAPTR dispenser and incubate the plates at room temperature for 2 hours. Measure fluorescence intensity at 460 and 530 nm emission and 405 nm excitation by an Envision detector. Data is expressed as the ratio of 460nm/530nm emissions. Add 4 uL of Cell-titer Glo to each well using BioRAPTR and incubate the plates at room temperature for 2 hours. Measure fluorescence intensity by a VewLux plate reader.

| Structure (SMILES) | outcome | AC50 |
| --- | --- | --- |
| C1CCC(NC2CCCCC2)CC1 | inactive |  |
| Clc1ccc(C2(Cn3cncn3)CC(Br)CO2)c(Cl)c1 (stereo not given) | inactive |  |
| c1cc[c]([Hg][c]2ccccc2)cc1 | inactive |  |
| Cc1ccccc1N | inactive |  |
| CC(C)(C)c1cc(O)ccc1O | inactive |  |
| CCC[CH2][Sn]([CH2]CCC)([CH2]CCC)[O]C(=O)c1ccccc1 |  | 24.7 µM (active) |
| [O-][Cl+2]([O-])O | inactive |  |
| CC(=O)[O][Hg][c]1ccccc1 |  | 2.9 µM (active) and 2.82 µM (active) and 4.64 µM (active) |
| CCC(=O)C(CC(C)N(C)C)(c1ccccc1)c1ccccc1 (stereo not given) | inactive |  |
| CCC[CH2][Sn]([Cl])([Cl])[Cl] | inactive |  |
| CCOP(=S)(OCC)Oc1nc(Cl)c(Cl)cc1Cl | inactive |  |
| O=C1C(Cl)=C(Cl)C(=O)c2ccccc21 |  | 63.4 µM (active) and 19.6 µM (active) |
| CC(C)(OO)c1ccccc1 | inactive |  |
| C(=NC1CCCCC1)=NC1CCCCC1 | inactive |  |
| CC(Br)C(=O)O (stereo not given) | inactive |  |
| Nc1ccc(-c2ccc(N)c(Cl)c2)cc1Cl | inactive | 16.3 µM (active) and 43.3 µM (active) |
| CCC(C)(C)c1ccc(O)c(C(C)(C)CC)c1 |  | 22.9 µM (active) and 70.8 µM (active) |
| O=C1C2(Cl)C3(Cl)C4(Cl)C(Cl)(Cl)C5(Cl)C3(Cl)C1(Cl)C5(Cl)C24Cl (stereo not given) |  | 83.8 µM (active) and 85 µM (active) |
| CC(C)OC(=O)Nc1ccccc1 | inactive |  |

| Structure (SMILES) | outcome | AC50 |
| --- | --- | --- |
| COP(=O)(OC)O/C(=C\Cl)c1cc(Cl)c(Cl)cc1Cl | inactive |  |
| CC(=O)OC(c1ccccc1)C(Cl)(Cl)Cl (stereo not given) | inactive |  |
| OCC(O)CCl (stereo not given) | inactive |  |
| CC(C)OC(=S)S | inactive |  |
| CCCCCCCCCCCCCCCC[n+]1ccccc1 |  | 71.7 µM (active) [middle of 4 runs] |
| CC(=O)c1cc(C(C)(C)C)cc2c1CCC2(C)C | inactive |  |
| O=C(O)C(F)(F)C(F)(F)C(F)(F)C(F)(F)C(F)(F)C(F)(F)C(F)(F)C(F)(F)C(F)(F)C(F)(F)F | inactive |  |
| C=CC(=O)OCCCCCC(C)C | inactive |  |
| COc1cc(-c2ccc(N)c(OC)c2)ccc1N | inactive | 71.3 µM (active) |
| ClCc1ccccn1 | inactive |  |
| C=C(C)C(=O)[O][Sn]([CH2]CCC)([CH2]CCC)[CH2]CCC |  | 35.9 µM (active) |
| NNC(=S)NN | inactive |  |
| COc1ccc(C=O)cc1 | inactive |  |
| CCCCCCCCc1ccc(O)cc1 | inactive |  |
| N#CN=C(N)N | inactive |  |
| O=C(Nc1ccc2[nH]ccc2c1)c1cc2cc(F)ccc2n1Cc1cccc(F)c1 |  | 83.2 µM (active) |
| ClCC(Cl)CCl | inactive |  |
| O=[N+]([O-])c1c(Cl)c(Cl)cc(Cl)c1Cl | inactive |  |
| Cc1cc(=O)[nH]o1 | inactive |  |
